Screen size: about 48,000 compounds; about 13,000 (27%) showed an effect of 50% or more. Some of the results follow.
What follows are compounds tested on Wolbachia pipientis (assay: Anti-Wolbachia Cell-Based Screen). Settings: 5 µM.
Type: functional
Set-up: scale not given: in the data most compounds retested in dose-response had high values

| SMILES | Percent Effect |
| --- | --- |
| COc1ccc(Oc2cccc(C#N)n2)cc1CN1CCCC1 | -5.576% |
| CN(C)C[C@@H]1CN(Cc2ccccc2C#N)C[C@@H]1CO | 8.186% |
| COc1ccccc1OCc1cc(C(=O)N2C[C@H](O)[C@@H](N(C)C)C2)n[nH]1 | 14.49% |
| COc1cccc(COCC(=O)NC2CCN(CC(N)=O)CC2)c1 | 5.2% |
| COc1ccc(C)cc1S(=O)(=O)NCCC(O)c1ccccc1 (stereo not given) | -7.148% |
| N#Cc1ccc(S(=O)(=O)Nc2cnn(C3CCOCC3)c2)cc1 | 136.3% |
| Cc1cccc(S(=O)(=O)N2CCCc3c(c(=O)n(C)n3C)C2)c1 | -4.559% |
| Cc1nc(CNC(=O)NCCC2=CCCC2)oc1C | -10.48% |
| CN(Cc1cccnc1)c1nccc(N2CCN[C@H]3CS(=O)(=O)C[C@H]32)n1 | -2.359% |
| Fc1cccc(CN2CCC(c3noc(-c4cnccn4)n3)CC2)c1F | 134.1% |
| CCOCC1c2c(cnn2CC2CC2)CCN1Cc1nccs1.O=C(O)C(F)(F)F.O=C(O)C(F)(F)F (stereo not given) | 115.2% |
| COc1ccc(C(=O)O)c(OCC(=O)NC(C)c2ccc(F)cc2)c1 (stereo not given) | -5.25% |
| Cc1nn(C)c(C)c1CC(=O)N1CCCC(n2ccnc2C)C1 (stereo not given) | 103.8% |
| N#Cc1cccnc1N1CCC2(CCCN(C3CCOCC3)C2=O)C1 (stereo not given) | -10.29% |
| CCNC(=O)NC(=O)CNC(C)(CC)c1nc(C)cs1 (stereo not given) | 6.164% |
| C[C@@H]1CN(Cc2cccc(F)c2)C[C@]12CCN(Cc1cccnc1)C2=O.O=C(O)C(F)(F)F.O=C(O)C(F)(F)F | 107.3441% |
| CC(=O)N1CC2(CCN(C(=O)c3ccoc3)C2)C1 | -7.067% |
| CCn1cc(NC(=O)NCc2ccc3c(c2)OCO3)cn1 | 135.2% |
| c1cnn(CC2CCCN2c2ncnc3ccsc23)c1 (stereo not given) | 77.53% |
| O=C(N1CCOCC1)N1CCN(c2ccnc3ccsc23)CC1 | 30.34% |
| O=C(c1ccccc1-c1nnn[nH]1)N1CCOC(C(F)(F)F)C1 (stereo not given) | -13.17% |
| COc1ccccc1OCc1cc(C(=O)NC[C@@H]2CCCN2)n[nH]1 | -26.39% |
| COc1ccc(-c2cc(N)ccn2)c(OC)c1OC | -25.01% |
| COCc1ncn2c1CN(C(=O)c1cnc3ccccc3c1)CC2 | 79.69% |
| Cc1ccc(NC2COC3(CCN(CC(C)C)CC3)C2)nn1.O=C(O)C(F)(F)F (stereo not given) | -1.394% |
| CCN(Cc1ncc(C(C)(C)C)o1)Cc1ccccc1C | -27.71% |
| CCC(NC(=O)c1nn(C)cc1C(=O)O)c1ccccc1 (stereo not given) | 82.78% |

| SMILES | Percent Effect |
| --- | --- |
| c1ncn(CC2CN(CC3CCCCC3)CCO2)n1 (stereo not given) | 107.8% |
| CCN(Cc1noc(C(C)(C)C)n1)Cc1ccc(C#N)cc1F | -6.556% |
| O=C1CC(NS(=O)(=O)c2ccccc2)CN1Cc1ccccc1 (stereo not given) | 4.424% |
| CCC[C@H]1CN(S(=O)(=O)c2cc(C)ccc2F)C[C@@H]1N | -6.271% |
| CCCn1nc(C)c(-c2cncn2CCN(C)C2CCCC2)c1C.Cl | 99.02% |
| CC(C)(C)c1cn2c(n1)C(CNCc1ccccn1)CCC2 (stereo not given) | 10.69% |
| O=S(=O)(c1c(F)cccc1F)N1CCC(Cn2cccn2)CC1 | 15.84% |
| CCn1ccnc1CN(C)Cc1nc(CCC(C)C)no1 | -3.993% |
| CCC(Nc1ncccn1)c1ccc(OC)cc1 (stereo not given) | 2.346% |
| CCCc1ccc(C(=O)N2CCc3c(nc(N(C)C)[nH]c3=O)C2)cc1 | 0.7341% |
| COc1cccc(-c2noc(-c3ccc(NCCCO)nc3)n2)c1OC | 11.35% |
| CNc1nc(N2C[C@H](NC(=O)CCOC)[C@@H](C3CC3)C2)nc2c1CCC2 | -18.85% |
| CCC(CC)C(CNC(=O)Nc1ccc(OC)cc1)N1CCOCC1 (stereo not given) | 4.336% |
| Cc1oc(-c2ccccc2)nc1C(=O)NC1=NCCS1 | -10.94% |
| Cc1cn2c(n1)CCC(NC(=O)CCn1ccnn1)C2 (stereo not given) | -2.127% |
| CN1CCCCC1c1nc(Cc2cccc(F)c2)no1 (stereo not given) | -5.711% |
| COc1ccccc1Oc1ncccc1CNC(=O)[C@@H](N)CCO | -18.01% |
| Cc1ccc2nc(C3CCN(CCO)CC3)nn2c1 | -22.16% |
| CNC(=O)c1[nH]nc2c1CN(c1cc(C3CCCNC3)nc(C)n1)CC2 (stereo not given) | -2.336% |
| CCOC(=O)CN1CCC(C(=O)c2cc(F)ccc2F)CC1 | -15.3% |
| O=C(Cn1cc(I)cn1)N1CCNC1=O | 104.2% |
| Cc1cc(C)n(CC2CN(Cc3cccc(C(N)=O)c3)CCO2)n1 (stereo not given) | -10.5% |
| C[C@H]1C[C@H]2CN(C(=O)C3=CCCCC3)CC[C@H]2O1 | -8.819% |
| CC(C)(N)C(=O)N1CCCC1c1cncc(Oc2ccc(F)cc2)n1 (stereo not given) | 9.255% |
| Cc1cc2c(cc1Cl)C=CC1(CCN(CC(=O)N3CCOCC3)CC1)O2 | 104% |
| CCCn1nnnc1CSc1nccn1Cc1ccccn1 | -4.795% |
| CC(C)(C)CN[C@@H]1CO[C@H](CNC(=O)c2cccs2)[C@H]1O | -6.649% |

| SMILES | Percent Effect |
| --- | --- |
| CC(C)Oc1cccc(C(=O)C2CCCN(C(=O)c3ccnn3C)C2)c1 (stereo not given) | -5.247% |
| CN1CC(c2ccccc2)CC2(CCN(C(=O)c3cccnn3)CC2)C1 (stereo not given) | 0.4144% |
| Cc1cncc(C2CCCN(C(=O)c3cccn3C)C2)n1 (stereo not given) | 5.721% |
| Cn1cnc2c1C(COCc1ccccc1)N(Cc1ccncc1)CC2.O=C(O)C(F)(F)F.O=C(O)C(F)(F)F.O=C(O)C(F)(F)F (stereo not given) | -5.71% |
| Cc1ccc(C(=O)Nc2ccc(N3CCCC3)cn2)cc1C | -19.47% |
| CC(C)n1cc(C(=O)NCCCn2ccnc2)c2n[nH]c(=O)c-2c1 | 123.9% |
| CCn1cc(CN2CCCC(c3[nH]ncc3S(C)(=O)=O)C2)cn1 (stereo not given) | 1.783% |
| NC(=O)CN1CCC(NC(=O)Nc2nccs2)CC1 | 9.96% |
| O=C(O)C(F)(F)F.O=C([C@H]1C[C@H]2OCC[C@H]2N(CC2CCOCC2)C1)N1CCCC1 | 10.32% |
| Cc1cc(N2CCC(C(=O)NC3CC3)CC2)nc(-c2ccncc2)n1 | 96.2% |
| CCc1nc(Cn2c(=O)n(CC)c3ccccc32)no1 | -6.157% |
| Cc1nc(O)ccc1C(=O)N1CCCC1c1nc(-c2ccccc2)n[nH]1 (stereo not given) | -6.533% |
| CCC(Nc1nc(C)nc2onc(C)c12)c1cccs1 (stereo not given) | 84.62% |
| CCN1CCN(C2CCN(Cc3nnc(C(C)C)o3)CC2)C1=O | 147.9% |
| CCC1=N[C@@]2(CC[C@@H]3CN(C(=O)NCC(C)C)C[C@@H]32)C(=O)N1CC1CC1 | 11.23% |
| Cc1ncc(CNC(=O)CCOc2ccccc2)c(C2CCCN2C)n1 (stereo not given) | -4.417% |
| Cc1occc1C(=O)N1C[C@@H](C(=O)NCc2ccco2)C[C@H]2OCC[C@H]21 | 100.5% |
| Cc1ccc2oc(C(=O)N3CCCC(c4noc(C)n4)C3)cc2n1 (stereo not given) | -6.015% |
| COc1ccccc1Oc1ncccc1CNC(=O)[C@@H](C)NC(C)=O | -4.174% |
| Cc1cc(C)n(Cc2cc(C(=O)N3CCCC3c3ccccn3)n[nH]2)n1 (stereo not given) | 101.3% |
| Cc1n[nH]c(-c2ccc(NC(=O)C(C)N3CCN(C)CC3)cc2)n1 (stereo not given) | 0.753% |
| O=C(c1nc(Cc2c[nH]c3ccccc23)no1)N1CCOCC1 | 109.7% |
| COc1cccc(N2CCN(Cc3ccc(NC(C)=O)cc3)CC2=O)c1 | -1.185% |
| Cc1nc(O)cc(CN2CCC=C(CN(C)C(=O)c3ccco3)C2)n1 | 2.928% |
| CNS(=O)(=O)c1ccc(C(=O)NCCc2ccccn2)cc1 | -0.4969% |
| CC(=O)N1N=C(c2ccco2)OC1C(=O)NCCc1ccc(O)cc1 (stereo not given) | 112.2% |
| O=C(NS(=O)(=O)c1cccc(C(F)(F)F)c1)c1cnsn1 | 1.908% |

| SMILES | Percent Effect |
| --- | --- |
| CN(Cc1ccn[nH]1)Cc1c[nH]nc1-c1ccc(F)cc1 | 4.933% |
| O=C(O)C(F)(F)F.O=S(=O)(C1CC1)N1CCn2cc(CNc3ccccn3)nc2C1 | -1.604% |
| CN(CC(=O)NC(Cc1ccccc1)C1CCCC1)S(C)(=O)=O (stereo not given) | 1.289% |
| CNC(=O)[C@@H]1COC[C@H]2CN(C(=O)c3ccc(C)c(F)c3)C[C@H]21 | 1.789% |
| Cc1noc(C)c1CCC(=O)N1CCOCC1CC(=O)N1CCCC1 (stereo not given) | 72.16% |
| Cc1ccc(Cl)cc1NC(=O)Cn1cc(C(=O)O)ccc1=O | 11.02% |
| COc1ccc(NC(=O)C(C)n2cncn2)cn1 (stereo not given) | 104.1% |
| COc1cccc(CN2C[C@H]3CCNCC[C@H]3S2(=O)=O)c1 | 18.94% |
| Cc1n[nH]c(C)c1-c1nccnc1CC1CCCN(C)C1 (stereo not given) | 113% |
| Cc1ccc(F)cc1S(=O)(=O)NCc1cccc(C(=O)N2CCCC2)c1 | 74.77% |
| CN(C)S(=O)(=O)c1ccc(CN2CCC(c3ccccc3)C2)o1 (stereo not given) | -9.641% |
| CCN(CC)C(=O)N1CCN(CCc2ccncc2)CC1 | 2.653% |
| NC(=O)c1ccc(S(=O)(=O)NCCc2ccccn2)cc1 | -9.373% |
| Cc1ccc2cc(C(=O)N3CCN(C(=O)c4ccoc4)CC3)[nH]c2c1 | 0.1699% |
| COC(=O)COc1c(F)cc(Br)cc1C(C)=O | 110.5% |
| Cc1ccc(OCc2nnc(SCC3CCCN(C)C3)o2)cc1 (stereo not given) | 8.956% |
| O=C(O)CCc1nc2nccc(C(F)(F)F)n2n1 | 112.1% |
| CC(O)CN1CCN(C(=O)c2ccc(Cn3cccc3)cc2)CC1 (stereo not given) | 3.366% |
| CCCN1CC2(CCN(C)CC2)CC1C(=O)NCCn1ccc(C)n1 (stereo not given) | 5.137% |
| CN(C)S(=O)(=O)N(Cc1cscn1)c1ccccc1 | 6.938% |
| CC(C)n1cnc(C2CN(C)c3ccc(C(=O)NC4CCCC4)cc32)n1 (stereo not given) | -4.903% |
| CS(=O)(=O)N1CCO[C@@H]2CN(C(=O)N3CCOCC3)CC[C@@H]2C1 | 93.86% |
| CCO[C@@H]1CC[C@H]2[C@H]1OCCN2C(=O)c1nn(C)c2ccccc12 | 106.4% |
| CCOC(=O)c1nc(CN2CCC(NC(=O)C(C)C)CC2)cs1 | -9.152% |
